From PubChem BioAssay AID1578 (Sanford-Burnham Center for Chemical Genomics, 2009) come the findings set out here.

The campaign covered roughly 290,000 compounds. About 3,000 (1%) were called active. The sample as a whole holds a higher share of actives than the screen did. A number with no mark means an inactive call. Cut-off read from the data, not from the text of the source: active = inhibition mostly above about 36% (no sharp cut-off); inactive = mostly below about 34%.

The assay in a line: NOD1 signaling inhibitors, primary screen, cell-based, luminescence, uHTS (AID 1578).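 Note: HEK-293T reporter cells stimulated with the NOD1 agonist gamma-tri-DAP.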 As to conditions: NOD1-driven NF-kB luciferase reporter cells, at 4 µM, hits give high values.
With `O=C(NC(=S)Nc1nc(-c2cccc([N+](=O)[O-])c2)cs1)c1cc(Cl)ccc1Cl`, the inhibition is 13.4%.

Turning to `COc1ccc(N(CC(=O)NC2CCCCC2)C(=O)c2snc(C(N)=O)c2N)cc1`, the inhibition is -27.6%.

`O=C(O)Cc1sc(-c2ccccc2)nc1-c1ccccc1`: the inhibition is -9.7%.

With `CCOC(=O)C1CCCN(C(=O)COc2ccccc2F)C1` (stereo not drawn), the inhibition is -25.1%.

As to `COC(=O)C1=C(C)NC(=O)NC1c1cn(-c2ccccc2)nc1-c1cccs1` (stereo not drawn), the inhibition is -21.3%.

Consider `COc1cc(/C=C/c2cc(C(F)(F)F)[nH]c(=O)n2)cc(OC)c1OC`, for which the inhibition was 86.7% (active).

For the compound `COc1cc(/C=C2/SC(=O)NC2=O)ccc1OCc1ccccc1`, the inhibition is -38.4%.

With `Cc1ccc(Cn2ccnc2SCC(=O)NC2CCCC2)cc1`, the inhibition is 51.4% (active).

As for `O=C(CSCc1cnn(-c2ccccc2)c1-n1cccc1)NCc1ccccn1`, the inhibition is -18.4%.

For `COc1cc(-c2nnc3sc(C4CCCCC4)nn23)cc(OC)c1OC`, the inhibition is -20.6%.

With `COc1ccccc1N1CCN(C(=O)c2sc3nc(C)nc(N4CCN(c5ccccn5)CC4)c3c2C)CC1`, the inhibition was 33.2%.

For the compound `CCN(CC)S(=O)(=O)c1cc(NC(=O)COC(=O)c2ccc(NC(=O)CC#N)cc2)ccc1C`, the inhibition was -16.4%.

`O=[N+]([O-])c1cc(/C=N/n2c(-c3cccnc3)n[nH]c2=S)ccc1Cl`: the inhibition is -11.7%.

On to `Cc1ccccc1NC(=S)N1CCN(Cc2ccc3c(c2)OCO3)CC1`, for which the inhibition was -15.3%.

With `COc1ccc(C(=O)CC(=O)c2ccc(OC)cc2)cc1`, the inhibition was -23.3%.

Take `CCOc1ccc2nc(Cl)c(/C=C/C(=O)c3ccco3)cc2c1`: the inhibition is 69.3% (active).

Take `O=C(Cc1c[nH]c2ccccc12)Nc1ccc(N2CCOCC2)cc1`: the inhibition is -30.3%.

Turning to `CCn1cc(Cl)c(C(=O)N2N=C(c3ccc4ccccc4c3)CC2c2ccccc2O)n1` (stereo not drawn), the inhibition is 61.4% (active).

As for `COC(=O)c1c(C)n(-c2ccc(C)cc2)c2ccc(O)cc12`, the inhibition is 18.7%.

On to `CC(C)NC(=O)CN(Cc1ccc2c(c1)OCO2)C(=O)CCC(=O)Nc1ccccn1`, for which the inhibition is -22.2%.

As to `CCCCCCC1CC(=O)NC(=O)N1` (stereo not drawn), the inhibition is 45.3% (active).

Regarding `CC(=O)Nc1cccc(C(=O)/C=C/c2ccc(F)cc2)c1`, the inhibition was -34.5%.

For the compound `Cc1ccccc1OCC(=O)Nc1cccc(C(=O)O)c1`, the inhibition was 92% (active).

For the compound `COC(=O)c1cc(OC)c(OC)cc1NC(=O)Cc1ccccc1[N+](=O)[O-]`, the inhibition is 53.2%.

For `CCCn1c(N)c(N(CCOC)C(=O)/C=C/c2cccc(Cl)c2)c(=O)[nH]c1=O`, the inhibition was -16.5%.

Take `Cc1c(O)c2cccnc2[nH]c1=O`: the inhibition is -21.9%.

With `CCOc1cc(C2NC(=O)NC(c3ccccc3)=C2C(C)=O)ccc1OCC(N)=O` (stereo not drawn), the inhibition is 14.5%.

Turning to `c1ccc(-n2ncc3c(N4CCC5(CC4)OCCO5)ncnc32)cc1`, the inhibition was -67%.

As for `CNC(=S)N/N=C/c1cc(C)ccc1C`, the inhibition is -38.3%.

Regarding `Cc1cc(NC(=O)c2ccc(Br)o2)ccc1NC(=O)c1ccco1`, the inhibition was -55.3%.

With `Oc1[nH]c(=S)sc1C=C1N=c2ccccc2=N1`, the inhibition was -5.9%.

Take `COc1ccccc1-c1nc(C#N)c(N2CCN(Cc3ccccc3)CC2)o1`: the inhibition was 13.8%.

With `CCOc1cc(C(=O)NN2CCOCC2)cc(OCC)c1OCC`, the inhibition is -21.5%.

In the case of `CCCc1nnc(NC(=O)CCC(=O)N2CCN(Cc3cc(F)ccc3OC)CC2)s1`, the inhibition was -10.4%.

As to `O=C(Nc1cccnc1)c1cc(-c2ccc(Br)cc2)nc2ccccc12`, the inhibition is -14.6%.

As to `CCc1ccc(N(CC(=O)NC2CCCCC2)S(=O)(=O)c2c(C)noc2C)cc1`, the inhibition is -14.8%.

`CCc1ccc(C(=O)c2cncc(Br)c2)cc1`: the inhibition was -3.9%.

Consider `N#C/C(=C(/O)c1ccc(Cl)cc1)c1nc2ccccc2[nH]1`, for which the inhibition was 3.5%.

Take `CCN1C=C(Cc2ccccc2C)C2=C(C1)C(c1ccccc1C)C(C#N)=C(N)O2` (stereo not drawn): the inhibition is 71.8% (active).

In the case of `COc1ccc2c(C)nc(Nc3nc(C)c(C)c(=O)[nH]3)nc2c1`, the inhibition is 80.7% (active).

`CC[n+]1c(/C=C/c2ccc(OC)c(OC)c2)ccc2ccccc21`: the inhibition was -81.5%.

Consider `COc1cc(OC)cc(C(=O)N[C@H](C(=O)OCC(=O)Nc2ccc(F)c(F)c2)C(C)C)c1`, for which the inhibition is -11.6%.

As for `Nc1nonc1C(=O)N/N=C/c1ccc(-c2cccc([N+](=O)[O-])c2)o1`, the inhibition is 5.4%.

As to `O=C(CN1CCCCC1)Nc1nnc(-c2ccccc2)s1`, the inhibition is 2.9%.

`Cc1cc2oc(=O)cc(CN3CCOCC3)c2cc1Cl`: the inhibition is 6.3%.

With `COC(=O)[C@@]1(Cc2ccccc2)[C@@H]2C(=CC(=O)[C@H]2CC(=O)C(=O)N(C)C)CN1C(=O)c1ccccc1`, the inhibition was 47.7%.

Consider `O=C(O)c1ccc(N/N=C/c2c(F)cccc2Cl)cc1`, for which the inhibition was 26.1% (active).

Regarding `Cc1cc(C(=O)COC(=O)c2ccc(Br)o2)c(C)n1Cc1ccco1`, the inhibition is -24.2%.

Take `COc1ccc([N+](=O)[O-])c(S(=O)(=O)c2ccccc2)n1`: the inhibition was 61.7% (active).

In the case of `CCc1ccnc(NS(=O)(=O)c2ccc3c(c2)CCO3)c1`, the inhibition is -5.6%.

For the compound `O=C1c2ccccc2C2=Nc3ccccc3SC(c3ccccc3F)C12` (stereo not drawn), the inhibition was 36.8%.

In the case of `CCN(CC)CCNc1cc(C)nc2c1C(=O)C(=O)C=C2N1CCCCC1`, the inhibition is 101% (active).

As for `COc1c(Cl)cc(Cl)cc1C(=O)Nc1ccc(NC(C)=O)cc1`, the inhibition is -17.9%.

With `O=C(Nc1sc2c(c1C(=O)O)CCCCC2)c1ccccc1`, the inhibition was 43.3%.

As to `Cc1ccc(C(=O)NS(=O)(=O)c2ccc(N=NN(C)C)cc2)cc1`, the inhibition is 46.6% (active).

As for `Cc1ccc(S(=O)(=O)C(C#N)c2nc3ccccc3nc2N2CCCCC2)cc1` (stereo not drawn), the inhibition was -4.7%.

With `COc1ccc(NC2=NC(=S)N(c3ccccc3C)C23CCCCC3)cc1`, the inhibition was -2.5%.

For `O=C(CN1C(=O)NC2(CCCCC2)C1=O)N1CCN(S(=O)(=O)c2ccccc2)CC1`, the inhibition is -35.1%.

For the compound `O=C(C#Cc1cccc([N+](=O)[O-])c1)c1ccccc1`, the inhibition is 55.8%.

Regarding `O=C(Nc1ccccc1)c1cn2ccccc2n1`, the inhibition is 1.1%.

`CCOC(=O)CC1C(=O)NCCN1c1nc2ccc(C)cn2c(=O)c1/C=C1\SC(=S)N(CC(C)C)C1=O` (stereo not drawn): the inhibition is 3.2%.

Take `COC(=O)c1cc(C)nc2c1C(=O)C(=O)C=C2N1CCOCC1`: the inhibition was -6.2%.

On to `CC1C/C(=N\NC(N)=S)c2cc(Cl)ccc2S1` (stereo not drawn), for which the inhibition was 3.3%.

As for `CCCCn1c(=O)[nH]c(=O)c2c1nc(Cn1ncc(Cl)c(Cl)c1=O)n2CCC`, the inhibition was 85% (active).

Take `COC(=O)Cc1c(C)c2ccc(OC3CCCCC3=O)c(C)c2oc1=O` (stereo not drawn): the inhibition was -8.8%.

For `CCOC(=O)Cc1csc(SC(C)C(=O)NCC(=O)Nc2ccc(F)c(F)c2F)n1` (stereo not drawn), the inhibition was -36.3%.

Consider `O=C(Nc1nc2ccccc2[nH]1)c1ccccc1F`, for which the inhibition is 77.3% (active).

For `Nn1cnnc1N/N=C/c1ccc(Cl)cc1Cl`, the inhibition was -3.2%.

Turning to `COc1ccc(NC(=O)c2cc(-c3cc(OC)c(OC)c(OC)c3)nc3ccccc23)cc1OC`, the inhibition was 43.8%.

As to `CCC(=O)Nc1nc2ccccc2n1CCN(C)C`, the inhibition is -15.3%.

Turning to `Cc1ccc(-c2cc(C(F)(F)F)c(C#N)c(=O)[nH]2)cc1`, the inhibition is 1.8%.

`CCOCC(=O)Nc1c(C(=O)N2CCN(c3ncccn3)CC2)oc2ccccc12`: the inhibition was -37.9%.

`CNC(=S)N/N=C/c1cn(Cc2ccc(C)cc2)c2ccccc12`: the inhibition was 70.4% (active).

Consider `COc1ccc(CNC(=O)CCC(=O)N2CC(C)Oc3ccccc32)cc1` (stereo not drawn), for which the inhibition was -16.3%.

As for `N#Cc1nc(Cc2ccccc2)oc1NCc1cccnc1`, the inhibition was -33.9%.

For the compound `CC1Cc2ccccc2N1CC(=O)Nc1ccc(S(=O)(=O)N(C)C)cc1` (stereo not drawn), the inhibition is -7.7%.

As to `O=C(Cn1nnc(-c2ccc3c(c2)OCO3)n1)NCc1ccccc1`, the inhibition is 4.7%.

On to `CCN=c1scc(-c2ccc3c(c2)NC(=O)CO3)n1N=C1CCCC1`, for which the inhibition was 51.7%.

Consider `CCOC(=O)N1CCN(C(=O)c2ccc3c(c2)sc2nc(-c4ccc(OC)cc4)cn23)CC1`, for which the inhibition is -15.5%.

Take `O=C(OCC(=O)c1cccs1)c1ccccc1`: the inhibition was 2.3%.

For `COc1ccc(Cc2nnc(NC(=O)c3cccc(F)c3)s2)cc1OC`, the inhibition was -8%.

As to `O=C1CC(N2CCC(c3nc4ccccc4[nH]3)CC2)C(=O)N1Cc1ccccc1` (stereo not drawn), the inhibition is -24.3%.

Turning to `CCC(=O)Nc1ccc(Cl)c(NC(=O)c2c(OC)cccc2OC)c1`, the inhibition is 7%.

On to `O=C(CN1CCCCCCC1)N/N=C/c1ccc([N+](=O)[O-])o1`, for which the inhibition is 8.4%.

On to `CCC(=O)c1ccc(Oc2ccc(C(=O)c3ccc(C)cc3)cc2[N+](=O)[O-])cc1`, for which the inhibition was 40.1%.

For the compound `CC(=O)Oc1cc(OC(C)=O)c2c(C)cc(=O)oc2c1`, the inhibition is 13.6%.

Consider `COc1ccccc1C(=O)Nc1cccnc1`, for which the inhibition was -35.2%.

With `O=C(/C=C\Nc1ccc2c(c1)OCO2)c1ccc2c(c1)OCO2`, the inhibition was -48.7%.

With `O=C(NCCc1ccco1)C(=O)NCC1OCCCN1S(=O)(=O)c1ccc(F)cc1` (stereo not drawn), the inhibition was 10.4%.

`CC1CCc2c(sc3ncnc(N4CCOCC4)c23)C1` (stereo not drawn): the inhibition is -28.8%.

With `COC(=O)CNC(c1ccccc1)c1cc(Br)ccc1NC(=O)CCN1CCOCC1` (stereo not drawn), the inhibition is 35.8%.

As to `c1ccc(-c2csc3ncnc(NCC4COc5ccccc5O4)c23)cc1` (stereo not drawn), the inhibition was 75.2% (active).

For `CN(C)S(=O)(=O)c1cccc(NC(=O)c2ccncc2)c1`, the inhibition is -4.4%.

For `Cc1ccccc1CC(=O)N1CC(C)OC(C)C1` (stereo not drawn), the inhibition was -15.5%.

With `CCN(CC)CC(=O)c1c[nH]c2ccc(C)cc12`, the inhibition is -11.4%.

With `COc1cccc(NC(=O)Cc2ccc3ccccc3c2)c1`, the inhibition is 15.2%.

With `O=C(Nc1ccccc1F)C1CCN(C(=O)NCc2ccccc2)CC1`, the inhibition was -18%.

With `S=C(NCc1ccco1)N1CCN(Cc2ccco2)CC1`, the inhibition was -6.3%.
